VLA-4 inh: inhibition in a human VLA-4 binding assay. VLA-4 expressing cells, ligand binding flow cytometry. hit rate 0.2% among 330,000. AID 2557. inhibition, % (about 7 µM as worked out from the volumes in the protocol). P13612; in the data active = inhibition above about 50%
Target sequence (P13612 whole entry, looked up): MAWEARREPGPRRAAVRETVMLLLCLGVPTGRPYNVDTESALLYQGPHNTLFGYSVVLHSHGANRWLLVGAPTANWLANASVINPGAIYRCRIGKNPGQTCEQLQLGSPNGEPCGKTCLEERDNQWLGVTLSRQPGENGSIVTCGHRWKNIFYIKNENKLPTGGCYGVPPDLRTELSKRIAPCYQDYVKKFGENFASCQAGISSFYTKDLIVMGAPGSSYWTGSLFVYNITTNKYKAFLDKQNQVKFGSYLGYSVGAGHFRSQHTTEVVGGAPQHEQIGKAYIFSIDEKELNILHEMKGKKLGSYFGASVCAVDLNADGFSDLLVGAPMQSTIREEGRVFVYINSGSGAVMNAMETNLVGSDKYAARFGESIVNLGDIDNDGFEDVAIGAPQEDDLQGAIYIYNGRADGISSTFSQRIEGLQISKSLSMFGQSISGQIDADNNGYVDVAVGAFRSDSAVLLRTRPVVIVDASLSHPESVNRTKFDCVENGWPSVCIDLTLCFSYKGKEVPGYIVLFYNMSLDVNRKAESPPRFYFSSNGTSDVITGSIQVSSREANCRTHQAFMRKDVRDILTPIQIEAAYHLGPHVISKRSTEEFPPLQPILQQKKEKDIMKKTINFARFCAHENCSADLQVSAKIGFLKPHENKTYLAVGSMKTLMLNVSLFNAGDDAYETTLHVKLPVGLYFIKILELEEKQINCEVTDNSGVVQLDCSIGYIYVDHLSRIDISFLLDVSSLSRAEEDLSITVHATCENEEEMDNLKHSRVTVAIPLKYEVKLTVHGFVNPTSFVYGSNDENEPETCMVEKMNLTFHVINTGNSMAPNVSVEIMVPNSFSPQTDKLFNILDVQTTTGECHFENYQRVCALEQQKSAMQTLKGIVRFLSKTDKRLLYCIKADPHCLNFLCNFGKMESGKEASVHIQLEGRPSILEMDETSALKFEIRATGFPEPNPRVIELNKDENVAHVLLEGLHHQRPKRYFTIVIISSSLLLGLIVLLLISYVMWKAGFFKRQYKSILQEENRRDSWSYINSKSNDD
LAP4 TOR yeast: yeast TOR pathway LAP4-GFP modulation; AID 2023; GFP response vs DMSO, % at 10 µM; S. cerevisiae LAP4-GFP multiplex, flow cytometry GFP, 3 h; median GFP as percent of DMSO wells; hit rate 0.34% among 320,000;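 active = GFP response vs DMSO above a set limit, about the screen mean plus 3 SD, cut at about 150% in these data; inconclusive = under 70 cell events counted for the yeast strain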
MEP2 TOR yeast: modulators of TOR pathway MEP2-GFP in S. cerevisiae; S. cerevisiae MEP2-GFP strain, flow cytometry GFP, 3 h; 100% = DMSO control level; GFP response vs DMSO, % at 10 µM; hit rate 0.51% among 330,000;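 active = GFP response versus DMSO above a set limit, roughly screen mean plus 3 SD, cut at about 180% in these data; inconclusive = fewer than 70 cells counted for a yeast strain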;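 note: median GFP fluorescence of the barcode-gated MEP2-GFP cells per well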
CIT2 TOR yeast: alters CIT2-GFP fluorescence in TOR pathway yeast screen; S. cerevisiae CIT2-GFP strain, flow cytometry, 3 h; 100 means same as DMSO wells; GFP response vs DMSO, % at 10 µM; hit rate 0.065% among 320,000;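 active = GFP response relative to DMSO above a set limit, near the screen mean plus 3 SD, cut at about 150% in these data; inconclusive = Fewer than 70 cells measured for a yeast strain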;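 note: ratio of well median GFP fluorescence to mean of DMSO wells on the plate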
RPL19A-GFP yeast: modulators of TOR pathway RPL19A-GFP in S. cerevisiae. S. cerevisiae RPL19A-GFP strain, flow cytometry, 3 h; hits give low values. percent response vs DMSO, % at 10 µM. hit rate 0.3% among 330,000;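 active = percent response vs DMSO below 50%; inconclusive = fewer than 70 events counted for the yeast strain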;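 note: median channel GFP fluorescence of the barcoded RPL19A-GFP strain; ratio of sample median GFP to plate DMSO average so 100% = DMSO; lower means less RPL19A-GFP as with rapamycin TOR inhibition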
AGP1-GFP MLPCN: yeast TOR pathway AGP1-GFP modulation. hit rate 0.02% among 320,000. S. cerevisiae AGP1-GFP multiplex flow cytometry, 3 h; GFP as percent of DMSO wells. GFP response vs DMSO, % at 10 µM;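 active = GFP response relative to DMSO above a set limit, near screen average plus 3 SD, cut at about 150% in these data; inconclusive = fewer than 70 cells counted for the yeast strain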;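 note: median GFP channel fluorescence of the gated AGP1 strain per well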
Active calls of the source: *; i = inactive; ? = inconclusive; . = no result given; [ ] = dose if it differs, or a comment. Rows were chosen to be rich in hits. Some 1.1% of all compounds tested hit in one or more screens of this group.

SMILES | VLA-4 inh | LAP4 TOR yeast | MEP2 TOR yeast | CIT2 TOR yeast | RPL19A-GFP yeast | AGP1-GFP MLPCN
FC(F)(F)c1nnc(-c2ccccc2)nc1Sc1ccccc1 | 23 | 119 | 97 | 88 | 99 | 104
CNC(=O)/C(C#N)=C/c1c(N2CCCCCC2)nc2ccccn2c1=O | -29 | 93 | 216* | 80 | 77 | 21
CCOc1ccc(-n2c(-c3ccccc3)nnc2-c2ccccc2)cc1 | 3 | 79 | 252*[may fluoresce violet] | ? | 45*[may fluoresce violet] | .
O=C(COc1ccc([N+](=O)[O-])cc1)Nc1ccc(S(=O)(=O)N2CCOCC2)cc1 | -9 | 96 | 399*[may fluoresce violet] | ? | 58 | 24
Cc1cccn2c(=O)c3cc(C(=O)NC(C)c4ccccc4)c(=N)n(CCCn4ccnc4)c3nc12 (centres undefined) | 14 | 97 | 270*[may fluoresce violet] | ? | 65 | 18
CC1CCN(c2ccc(-c3cccc(NC(=O)C(F)(F)F)c3)nn2)CC1 | -6 | 116 | 522*[may fluoresce violet] | ? | 48*[may fluoresce violet] | ?
Cc1ccc(-c2ccc(/C=N/NC(N)=S)o2)cc1 | -7 | 158* | 93 | 85 | 82 | 82
Cc1[nH]c2ccccc2c1C(=O)C(C)OC(=O)C1CCC1 (centres undefined) | 1 | 189* | 103 | 64 | 68 | 57
COc1cc(S(=O)(=O)N2CCCN(C)CC2)ccc1NC(C)=O | 11 | 88 | 102 | 95 | 97 | 83
O=C(CSc1cccc[n+]1[O-])c1cc2ccccc2o1 | 1 | 155* | 96 | 83 | 91 | 90
CCN1CCN(C(=O)c2ccc(NS(=O)(=O)c3ccccc3)cc2)CC1 | 24 | . | . | . | . | .
CC(=O)N=c1c(C#N)cc2c(=O)n3cccc(C)c3nc2n1Cc1ccco1 | 0 | 97 | 198*[may fluoresce violet] | ? | 55 | 15
COC1=C(c2ccccc2)C(=O)c2ccccc2C1=O | -11 | 109 | 97 | 95 | 104 | 94
CCc1ccc(CNc2ccc3c(c2)ncn3C(C)(C)C)cc1 | 8 | 94 | 91 | 95 | 96 | 101
COc1ccc(C2=CC3=C(Br)C(=O)C(C)(OC(=O)C4CCCC4)C(=O)C3=CO2)cc1 (centres undefined) | -10 | 128 | 138 | ? | 39*[may fluoresce violet] | 11
Cc1cccc(N2C(=O)C3C4C=CC(C4)C3C2=O)c1 (centres undefined) | 12 | 93 | 238*[may fluoresce violet] | ? | 48*[may fluoresce violet] | ?
O=C(NCCCSc1ccccc1)c1cc(Cl)ccc1O | -15 | 162* | 114 | 108 | 110 | 82
CNc1ccc(C(=O)OCC(=O)NC(=O)NC2CCCC2)cc1[N+](=O)[O-] | -6 | 96 | 94 | 85 | 92 | 96
COc1cccc(-c2ncc3ccccc3c2COC(=O)c2ccc(Br)cc2)c1 | -1 | 112 | 85 | 84 | 93 | 95
Cc1cc(NC2CCCCC2)nc(NCc2ccccc2)n1 | 4 | 103 | 114 | 115 | 111 | 108
Cc1ccccc1SCC(=O)N/N=C/c1ccc(F)cc1 | 6 | 93 | 104 | 98 | 103 | 100
Cc1nc(C)n(CC(C)C(=O)N2CCN(S(=O)(=O)c3ccccc3)CC2)n1 (centres undefined) | 12 | ? | ? | ? | 40*[may fluoresce violet] | ?
COCCn1nnnc1C(c1ccc(OC)cc1OC)N1CCN(c2ccccc2)CC1 (centres undefined) | 0 | 84 | 91 | 89 | 108 | 112
COc1cccc(NC(=O)/C=C/c2ccccc2[N+](=O)[O-])c1 | . | 97 | 104 | 102 | 101 | 97
C/C(CC(=O)Nc1cc(C)ccn1)=N\NC(=O)c1cccc(F)c1 | 1 | 93 | 183* | 91 | 70 | 14
CCOc1ccc(NC(=O)Cn2cc(C(=O)CC)c3ccccc32)cc1 | 6 | 92 | 108 | 102 | 101 | 101
CCOc1ccc(NC(=O)CCC(=O)Nc2nnc(CC)s2)cc1 | -3 | 98 | 100 | 96 | 97 | 100
CCN(CC(O)Cn1c2ccccc2c2ccccc21)S(=O)(=O)c1ccc(F)cc1 (centres undefined) | 11 | 153* | 152 | 110 | 104 | 101

Source: PubChem BioAssay
